Source: PubChem BioAssay (Tox21)
Results filed as inconclusive are left out. The source made the active and inactive calls. Unless noted, the call rests on the fitted dose curve; in most records, active means well fitted curve in the direction sought with a large enough effect in the repeat runs; inconclusive means weak or mixed curves; inactive means no such curve, though single readings can be large; an effect the other way counts as inactive or inconclusive.

Assays:
[1] = qHTS assay to identify small molecule agonists of the peroxisome proliferator-activated receptor delta (PPARd) signaling pathway - cell viability counter screen (AID 743211); further: nearly all actives have a fitted effect of over 55% in size
Outline: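 Tox21 library compounds, delivered in DMSO, were incubated 17 h with PPARd-bla HEK293H cells; cytotoxicity was taken from CellTiter-Glo luminescence read 30 min after reagent addition.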

[2] = biological target: Peroxisome proliferator-activated receptor delta (Homo sapiens) (UniProt Q03181); test: qHTS assay to identify small molecule agonists of the peroxisome proliferator-activated receptor delta (PPARd) signaling pathway (AID 743212; calls by dose curve)
Outline: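 GeneBLAzer UAS-bla HEK293H cells carrying a PPARδ construct were exposed to compounds at 37 °C. Beta-lactamase activity was read by FRET fluorescence after 2 h at room temperature with LiveBLAzer B/G substrate.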

[3] = qHTS assay to identify small molecule antagonists of the peroxisome proliferator-activated receptor delta (PPARd) signaling pathway - cell viability counter screen (AID 743213); further: nearly all actives have a fitted effect of over 50% in size
Outline: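 Same-well viability: cells pre-incubated 5 h, dosed with compound plus 300 nM L165041, kept 17 h at 37 C, FRET substrate 2 h RT, then CellTiter-Glo 30 min RT and luminescence.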

[4] = biological target: Peroxisome proliferator-activated receptor delta (Homo sapiens) (UniProt Q03181); test: qHTS assay to identify small molecule antagonists of the peroxisome proliferator-activated receptor delta (PPARd) signaling pathway (AID 743215; active means well fitted inhibition curve with a large enough effect in the signal ratio in the repeat runs, not every such curve was filed as active; the % refers to the signal ratio;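 further: cells stimulated with agonist L165041 at 300 nM final during compound exposure; series mostly up to about 62 µM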)
Outline: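 PPARd UAS-bla HEK293H cells were pre-incubated 5 h at 37 C, then given test compounds in DMSO plus agonist L165041 (300 nM final). After 17 h at 37 C, beta-lactamase FRET substrate was added; fluorescence read after 2 h at room temperature.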

[5] = biological target: Bile acid receptor (Homo sapiens) (UniProt Q96RI1); test: qHTS assay to identify small molecule antagonists of the farnesoid-X-receptor (FXR) signaling pathway (AID 743217; active means well fitted inhibition curve with a large enough effect in the signal ratio in the repeat runs, not every such curve was filed as active; the % refers to the signal ratio)
Outline: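 FXR-UAS-bla HEK 293T cells pre-incubated 5 h at 37 °C, then exposed to compounds with chenodeoxycholic acid (50 uM final) for 16 h at 37 °C. Beta-lactamase reporter read by LiveBLAzer B/G FRET substrate fluorescence after 2 h at room temperature.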

[6] = qHTS assay to identify small molecule agonists of the farnesoid-X-receptor (FXR) signaling pathway - cell viability counter screen (AID 743218); further: nearly all actives have a fitted effect of over 45% in size; further: potency means the concentration at half of the fitted maximal effect
Outline: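 FXR-UAS-bla HEK 293T cells, plated 5 h at 37 C, were exposed to compounds for 16 h at 37 C. CellTiter-Glo was then added to the same wells as the bla readout; luminescence read after 30 min at room temperature.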

[7] = biological target: Bile acid receptor (Homo sapiens) (UniProt Q96RI1); test: qHTS assay to identify small molecule agonists of the farnesoid-X-receptor (FXR) signaling pathway (AID 743220; active means well fitted activation curve with a large enough effect in the signal ratio in the repeat runs, not every such curve was filed as active; the % refers to the signal ratio)
Outline: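 Beta-lactamase reporter under UAS control in GeneBLAzer FXR HEK 293T cells (5000/well) measured with LiveBLAzer FRET substrate after 2 h at room temperature. Compound exposure lasted 16 h at 37C.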

[8] = qHTS assay to identify small molecule antagonists of the farnesoid-X-receptor (FXR) signaling pathway - cell viability counter screen (AID 743221; active means well fitted cell-killing curve with a large enough effect in the repeat runs, not every such curve was filed as active; further: nearly all actives have a fitted effect of over 50% in size)
Outline: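 Cytotoxicity is taken from ATP luminescence (CellTiter-Glo, 30 min, room temperature) in FXR-bla HEK 293T cells previously incubated 16 h at 37 C with compound and chenodeoxycholic acid at 50 uM final.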

[9] = qHTS assay to identify small molecule agonists of the vitamin D receptor (VDR) signaling pathway - cell viability counter screen (AID 743224); further: series mostly up to about 63 µM; nearly all actives have a fitted effect of over 50% in size
Outline: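 VDR-bla cells were preincubated 4 h at 37C/5% CO2, then exposed to compounds for 16 h. After the 2 h room-temperature bla FRET read, CellTiter-Glo was added to the same wells and luminescence read after 30 min.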

[10] = qHTS assay to identify small molecule antagonists of the vitamin D receptor (VDR) signaling pathway - cell viability counter screen (AID 743225); further: nearly all actives have a fitted effect of over 50% in size
Outline: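 Same-well multiplex: following 16 h treatment of HEK 293T cells carrying a UAS-driven beta-lactamase reporter with compound and agonist (3 nM final), and a 2 h FRET substrate step, CellTiter-Glo was added and luminescence read after 30 min.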

[11] = qHTS assay to identify small molecule agonists of the NFkB signaling pathway (AID 1159509; active means well fitted curve in the direction sought with a large enough effect in the signal ratio in the repeat runs, not every such curve was filed as active; the % refers to the signal ratio; further: series mostly up to about 61 µM)
Outline: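 NFkB-bla ME-180 cells carry a beta-lactamase reporter under an NF-kB response element. They were plated overnight, then exposed to compounds for 5 h at 37 C. Read-out is LiveBLAzer FRET after 1.5 hr at room temperature (405 nm excitation; 460/530 nm emission).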

[12] = qHTS assay to identify small molecule agonists of the endoplasmic reticulum stress response signaling pathway (AID 1159516; active means well fitted activation curve with a large enough effect in the signal ratio in the repeat runs, not every such curve was filed as active; the % refers to the signal ratio)
Outline: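 CellSensor ESRE-bla HeLa cells, carrying a beta-lactamase reporter driven by the ER stress response element, were plated overnight and exposed to compounds for 5 hr at 37 C. Reporter activity was read as FRET substrate fluorescence after 2 hr at room temperature.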

[13] = qHTS assay to identify small molecule agonists of the endoplasmic reticulum stress response signaling pathway - cell viability counter screen (AID 1159517; calls by dose curve)
Outline: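 ESRE-bla HeLa cells, 1,500 per well, seeded overnight then treated with compounds for 5 hr at 37 C. After the beta-lactamase read, viability in the same wells is measured by CellTiter-Glo luminescence after 30 min at room temperature.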

[14] = qHTS assay to identify small molecule antagonists of the retinoid-related orphan receptor gamma (ROR-gamma) signaling pathway - cell viability counter screen (AID 1159520); further: nearly all actives have a fitted effect of over 50% in size
Outline: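 Tet-on ROR gamma CHO cells were given compounds for 2 hr, then doxycycline hyclate at 1 uM final, and incubated 16 hr at 37 C. Viability was measured as ATP content by CellTiter-Glo luminescence.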

[15] = biological target: Nuclear receptor ROR-gamma (Homo sapiens) (UniProt P51449); test: qHTS assay to identify small molecule antagonists of the retinoid-related orphan receptor gamma (ROR-gamma) signaling pathway (AID 1159521)
Outline: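 Inducible-expression reporter assay: doxycycline (1 uM final) switched on RORγ in CHO cells bearing a ROR response element-luciferase construct, with test compounds present from 2 h beforehand. Decreased luminescence after 16 h defined antagonist activity.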

[16] = qHTS assay to identify small molecule agonists of the AP-1 signaling pathway (AID 1159526; calls by dose curve)
[17] = biological target: Vitamin D3 receptor (Homo sapiens) (UniProt P11473); test: qHTS assay to identify small molecule agonists of the vitamin D receptor (VDR) signaling pathway (AID 743222; calls by dose curve)
Outline: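 VDR-bla cells were plated 4 h at 37C/5% CO2, then exposed to compounds in DMSO for 16 h. After LiveBLAzer B/G FRET substrate addition and 2 h at room temperature, beta-lactamase reporter fluorescence was read.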

[18] = biological target: Vitamin D3 receptor (Homo sapiens) (UniProt P11473); test: qHTS assay to identify small molecule antagonists of the vitamin D receptor (VDR) signaling pathway (AID 743223; active means well fitted inhibition curve with a large enough effect in the signal ratio in the repeat runs, not every such curve was filed as active; the % refers to the signal ratio)
Outline: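 Quantitative HTS in VDR-bla reporter cells stimulated with 1alpha,25-dihydroxyvitamin D3, 3 nM final. Compound exposure 16 h, 37C, 5% CO2. Read-out: beta-lactamase FRET substrate fluorescence, 2 h RT.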

[19] = qHTS assay to identify small molecule agonists of the AP-1 signaling pathway - cell viability counter screen (AID 1159525; calls by dose curve; further: nearly all actives have a fitted effect of over 55% in size)
Outline: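 AP-1-bla ME-180 cells in Opti-MEM with 0.5% dialyzed FBS, compound exposure 5 h at 37 C in 15-point titration. Viability read in the same wells as ATP content by CellTiter-Glo luminescence, normalised to tetra-n-octylammonium bromide and DMSO controls.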

[20] = qHTS assay to identify small molecule agonists of the NFkB signaling pathway - cell viability counter screen (AID 1159515; calls by dose curve; further: series mostly up to about 61 µM; nearly all actives have a fitted effect of over 55% in size)
Outline: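 NFkB-bla ME-180 cells, 2,000/well, were plated overnight at 37 C, 5% CO2, then exposed to compounds in DMSO for 5 hr. After the bla FRET read, CellTiter-Glo was added to the same wells; luminescence was read after 30 min at room temperature.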

Measured: Potency

Peroxisome proliferator-activated receptor delta (Homo sapiens), sequence (Q03181 whole entry, looked up): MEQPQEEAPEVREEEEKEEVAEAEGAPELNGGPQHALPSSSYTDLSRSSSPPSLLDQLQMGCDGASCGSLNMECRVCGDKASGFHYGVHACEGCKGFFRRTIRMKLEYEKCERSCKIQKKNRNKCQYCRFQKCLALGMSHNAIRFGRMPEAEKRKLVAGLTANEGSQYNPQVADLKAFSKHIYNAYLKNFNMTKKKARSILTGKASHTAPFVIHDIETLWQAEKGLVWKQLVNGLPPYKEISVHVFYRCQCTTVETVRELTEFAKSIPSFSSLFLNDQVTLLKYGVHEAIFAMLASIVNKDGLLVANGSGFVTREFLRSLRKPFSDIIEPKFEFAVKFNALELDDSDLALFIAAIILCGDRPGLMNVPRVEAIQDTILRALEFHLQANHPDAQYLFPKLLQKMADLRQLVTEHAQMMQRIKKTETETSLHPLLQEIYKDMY
Vitamin D3 receptor (Homo sapiens), sequence (P11473 whole entry, looked up): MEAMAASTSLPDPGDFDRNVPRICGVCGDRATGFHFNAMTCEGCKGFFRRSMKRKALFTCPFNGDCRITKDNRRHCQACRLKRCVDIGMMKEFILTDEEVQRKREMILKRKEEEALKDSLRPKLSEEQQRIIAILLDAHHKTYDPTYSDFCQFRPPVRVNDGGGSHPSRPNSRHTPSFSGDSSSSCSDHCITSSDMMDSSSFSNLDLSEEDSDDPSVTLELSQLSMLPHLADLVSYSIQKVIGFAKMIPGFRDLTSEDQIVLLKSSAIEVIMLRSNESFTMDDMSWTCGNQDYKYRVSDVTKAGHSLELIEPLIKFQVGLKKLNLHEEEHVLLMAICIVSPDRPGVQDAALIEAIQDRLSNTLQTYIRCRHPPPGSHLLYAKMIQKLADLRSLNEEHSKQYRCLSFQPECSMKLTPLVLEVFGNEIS
Bile acid receptor (Homo sapiens), sequence (Q96RI1 whole entry, looked up): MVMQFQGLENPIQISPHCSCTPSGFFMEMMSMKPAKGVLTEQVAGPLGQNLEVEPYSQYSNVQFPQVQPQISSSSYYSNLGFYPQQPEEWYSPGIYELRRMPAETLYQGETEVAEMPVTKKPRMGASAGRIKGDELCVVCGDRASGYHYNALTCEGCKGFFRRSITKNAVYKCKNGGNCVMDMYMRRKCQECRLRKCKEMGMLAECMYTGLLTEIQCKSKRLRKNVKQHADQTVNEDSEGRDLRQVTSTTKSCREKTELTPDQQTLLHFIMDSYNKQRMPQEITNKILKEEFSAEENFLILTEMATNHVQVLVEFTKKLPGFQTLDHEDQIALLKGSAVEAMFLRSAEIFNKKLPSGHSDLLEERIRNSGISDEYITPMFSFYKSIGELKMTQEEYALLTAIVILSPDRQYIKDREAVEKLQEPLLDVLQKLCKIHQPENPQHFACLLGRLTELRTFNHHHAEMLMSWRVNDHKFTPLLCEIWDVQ

CCN(CC)C(=O)C1CN2CCc3cc(OC)c(OC)cc3C2CC1OC(C)=O (configuration not stated)
inactive: [1] | [2] | [3] | [4] | [5] | [7] | [8] | [9] | [10] | [11] | [12] | [13] | [14] | [15] | [16]
active: [6] 237 nM

O=C(O)c1ccccc1C(=O)Nc1ccc(S(=O)(=O)Nc2nccs2)cc1
inactive: [1] | [2] | [3] | [4] | [8] | [17] | [18] | [9] | [10] | [11] | [12] | [13] | [14] | [15] | [19] | [16]

Cc1ccc2c(c1)c1c3n2CCNC3CCC1 (configuration not stated)
inactive: [1] | [5] | [6] | [7] | [8] | [18] | [9] | [10] | [11] | [12] | [13] | [14] | [15] | [19] | [16]

CCCCC(CC)C(=O)OC(C)C (configuration not stated)
inactive: [1] | [3] | [5] | [6] | [8] | [17] | [9] | [11] | [12] | [13] | [14] | [15] | [19] | [16]

CCCCCCCCOC(C)=O
inactive: [1] | [2] | [3] | [4] | [6] | [8] | [17] | [9] | [10] | [11] | [12] | [13] | [14] | [15] | [19] | [16]

O=C(COCCOCCOCC(=O)Nc1c(I)cc(I)c(C(=O)O)c1I)Nc1c(I)cc(I)c(C(=O)O)c1I
inactive: [1] | [2] | [4] | [6] | [8] | [9] | [10] | [11] | [12] | [13] | [14] | [15] | [19] | [16]

Cc1nc2ccccc2c(=O)o1
inactive: [1] | [2] | [3] | [4] | [6] | [8] | [9] | [10] | [20] | [12] | [13] | [14] | [15] | [19] | [16]

O=c1[nH]c(=O)c2ccccc2o1
inactive: [1] | [3] | [5] | [6] | [7] | [8] | [9] | [10] | [20] | [12] | [13] | [14] | [15] | [16]

C=CC(C)(O)CC/C=C(\C)CC (configuration not stated)
inactive: [1] | [2] | [3] | [4] | [8] | [17] | [18] | [9] | [10] | [20] | [12] | [13] | [14] | [15] | [16]

C=CCOc1c(Br)cc(Br)cc1Br
inactive: [5] | [7] | [17] | [9] | [10] | [20] | [12] | [13] | [14] | [15] | [19] | [16]

C[C@@H]1C[C@H]2[C@@H]3C[C@H](F)C4=CC(=O)C=C[C@]4(C)[C@@]3(F)[C@@H](O)C[C@]2(C)[C@@]1(O)C(=O)CO
inactive: [1] | [3] | [6] | [8] | [17] | [18] | [9] | [10] | [20] | [12] | [13] | [15] | [19] | [16]

O=S(=O)(O)c1cc(O)ccc1O
inactive: [1] | [2] | [3] | [4] | [8] | [17] | [18] | [9] | [10] | [20] | [12] | [13] | [14] | [15] | [19] | [16]

C=CCOCC(O)CCl (configuration not stated)
inactive: [1] | [2] | [3] | [4] | [6] | [8] | [17] | [18] | [9] | [10] | [20] | [12] | [13] | [15] | [19] | [16]

NC(=O)C1(N2CCCCC2)CCN(CCCC(=O)c2ccc(F)cc2)CC1
inactive: [1] | [2] | [3] | [4] | [6] | [8] | [17] | [9] | [10] | [20] | [12] | [13] | [14] | [15] | [19] | [16]

CCS(=O)(=O)CCn1c([N+](=O)[O-])cnc1C
inactive: [1] | [2] | [3] | [6] | [8] | [17] | [18] | [9] | [10] | [20] | [12] | [14] | [15] | [16]

Cc1ncc([N+](=O)[O-])n1CC(O)CCl (configuration not stated)
inactive: [1] | [3] | [5] | [6] | [8] | [17] | [18] | [9] | [10] | [20] | [12] | [14] | [15] | [19] | [16]

CC1CCC(C(C)(C)S)C(=O)C1 (configuration not stated)
inactive: [1] | [2] | [3] | [4] | [5] | [7] | [8] | [18] | [9] | [10] | [20] | [12] | [13] | [14] | [15] | [19] | [16]

CCC(C)(CCC(C)C)C(=O)[O-].CCC(C)(CCC(C)C)C(=O)[O-].[Zn+2] (configuration not stated)
inactive: [1] | [2] | [3] | [4] | [6] | [8] | [17] | [9] | [10] | [20] | [12] | [14] | [15] | [16]

CC(=O)N1CCN(c2ccc(O)cc2)CC1
inactive: [1] | [3] | [6] | [8] | [18] | [9] | [10] | [20] | [12] | [13] | [14] | [15] | [19] | [16]

CC(C)(C)NCCO
inactive: [1] | [2] | [3] | [4] | [6] | [8] | [17] | [18] | [9] | [10] | [12] | [13] | [15] | [19] | [16]

C=C(C)[C@@H]1CC[C@@H](C)C[C@@H]1O
inactive: [1] | [3] | [6] | [8] | [9] | [10] | [20] | [12] | [13] | [14] | [15] | [19] | [16]

F[Si-2](F)(F)(F)(F)F
inactive: [1] | [2] | [3] | [4] | [6] | [8] | [17] | [18] | [9] | [10] | [12] | [13] | [14] | [15] | [19] | [16]
